Test results from PubChem BioAssay (NCI).
The panel holds about 83,000 compounds, 20% with a hit somewhere; the sample as a whole holds those more often.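 Step 1: grow cells in 96-well plates. Step 2: add test compound at a single concentration. Step 3: incubate 48 h. Step 4: record percent growth.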 A number with no mark means an inactive call. Calls of active or inactive are those of the source. Rule for the calls: active = growth percent below 10; inactive = the rest.

How the values were obtained:
Assay in all cases: NCI-60 one-dose screen, 48 h (100 = growth as untreated, 0 = no growth, -100 = all killed)
Details in all cases: 10 µM unless noted
NCI-H23 lung = tested on: NCI-H23 lung
NCI-H226 lung = tested on: NCI-H226 lung
NCI-H322M lung = tested on: NCI-H322M lung
HOP-62 NSCLC = tested on: HOP-62 NSCLC
NCI-H460 lung = tested on: NCI-H460 lung
HOP-92 NSCLC = tested on: HOP-92 NSCLC
NCI-H522 lung = tested on: NCI-H522 lung
A549/ATCC NSCLC = tested on: A549/ATCC NSCLC
786-0 renal = tested on: 786-0 renal
COLO 205 colon = tested on: COLO 205 colon
DU-145 prostate = tested on: DU-145 prostate
K-562 leukemia = tested on: K-562 leukemia
MALME-3M melanoma = tested on: MALME-3M melanoma
MDA-MB-231 breast = tested on: MDA-MB-231 breast
RXF 393 renal = tested on: RXF 393 renal
SF-268 CNS = tested on: SF-268 CNS
SF-295 CNS = tested on: SF-295 CNS
SF-539 CNS = tested on: SF-539 CNS
UACC-257 melanoma = tested on: UACC-257 melanoma
M14 melanoma = tested on: M14 melanoma

SMILES | growth (NCI-H23 lung) | growth (NCI-H226 lung) | growth (NCI-H322M lung) | growth (HOP-62 NSCLC) | growth (NCI-H460 lung) | growth (HOP-92 NSCLC) | growth (NCI-H522 lung) | growth (A549/ATCC NSCLC) | growth (786-0 renal) | growth (COLO 205 colon) | growth (DU-145 prostate) | growth (K-562 leukemia) | growth (MALME-3M melanoma) | growth (MDA-MB-231 breast) | growth (RXF 393 renal) | growth (SF-268 CNS) | growth (SF-295 CNS) | growth (SF-539 CNS) | growth (UACC-257 melanoma) | growth (M14 melanoma)
O=C(NC(Cl)=C(Cl)Cl)P(=O)(c1ccccc1)c1ccccc1 | 105% | 101% | 108% | 104% | 114% | 97.4% | 99.4% | 101% | 101% | 118% | 118% | 121% | 104% | 98.9% | 100% | 110% | 72.9% | 106% | 110% | 111%
Cc1cc(N(CCCl)CCCl)ccc1C=Nc1ccc(-c2csc(-c3ccccc3)n2)cc1 | 66.6% | 58.5% | 117% | 79.3% | 33.1% | 59.4% | 102% | 67.2% | 59.2% | 88.9% | 68.3% | 80.4% | 115% | 90.3% | 90.1% | 66.7% | 66.2% | 74.4% | 86.5% | 92.6%
CC1OC(=O)C(C(C)C)NC(=O)C(C(C)C)OC(=O)C(C(C)C)NC(=O)C(C)OC(=O)C(C(C)C)NC(=O)C(C(C)C)OC(=O)C(C(C)C)NC(=O)C(C)OC(=O)C(C(C)C)NC(=O)C(C(C)C)OC(=O)C(C(C)C)NC1=O (centres undefined) | -2.18% (active) | 0.0533% (active) | -3.44% (active) | -50% (active) | -11.9% (active) | -38.8% (active) | -21.2% (active) | -41.2% (active) | -6.45% (active) | -81% (active) | -60.2% (active) | -38.2% (active) | 9.37% (active) | -67.9% (active) | -63.1% (active) | 5.42% (active) | -27.1% (active) | -91.4% (active) | -53.5% (active) | –
Cc1cc[c-]cc1.Fc1c[c-]c(-c2ccccn2)c(F)c1.N#CCC[PH+](CCC#N)c1ccccc1.[Pt+2] | 34.3% | 72.3% | 79.4% | 116% | 43.1% | 16.3% | 16% | 50.5% | 48.9% | 12.5% | 57.6% | 11.6% | 0.385% (active) | 13.7% | -36% (active) | 46% | 85.2% | 48.3% | 62.4% | 21.9%
CCCCCCCCCCCCCCCCCC1OCC(COC(=O)O[C@@H](C(=O)O[C@H]2C[C@@]3(O)[C@@H](OC(=O)c4ccccc4)[C@@H]4[C@]5(OC(C)=O)CO[C@@H]5C[C@H](O)[C@@]4(C)C(=O)[C@H](OC(C)=O)C(=C2C)C3(C)C)[C@@H](NC(=O)c2ccccc2)c2ccccc2)O1 (some centres undefined) | 40.3% | 53.4% | 58.8% | 60.5% | 18.2% | 94.8% | 48.6% | 53.2% | 80.9% | 24.7% | 44.4% | 18.8% | 59.3% | 81.8% | 28.1% | 59.1% | 48.4% | 51.2% | 69.8% | 37.8%
O=Cc1cn(Cc2ccccc2)c2ccccc12 | 80.1% | 28.2% | 86% | 65.8% | 20.9% | 74.4% | 121% | 76.6% | 87.6% | 15.4% | 108% | 53.3% | 127% | 92.7% | 67.6% | 104% | 99.5% | 95.1% | 37.8% | 117%
